These results are taken from PubChem BioAssay (Tox21).

Several values for one entry are separate records, joined by “and”; a condition that tells them apart may be missing. Identical values can stand only once. Records with an inconclusive call do not appear. A structure can be active in one record and inactive in another. Activity calls are given as the source filed them. Unless noted, the call rests on the fitted dose curve; in most records, active means well fitted curve in the direction sought with a large enough effect in the repeat runs; inconclusive means weak or mixed curves; inactive means no such curve, though single readings can be large; an effect the other way counts as inactive or inconclusive.

Test [1] can be described thus: qHTS assay to identify small molecule antagonists of the estrogen receptor alpha (ER-alpha) signaling pathway using the BG1 cell line in the presence of 0.1 nM 17-beta-estradiol - cell viability counter screen (AID 1259241). Further: nearly all actives have a fitted effect of over 40% in size. Further: potency means the concentration at half of the fitted maximal effect. The method, boiled down: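 Live-cell protease activity (CellTiter-Fluor fluorescence, 30 min) was read in the same wells after VM7Luc4E2 cells had been exposed to compounds with 0.1 nM 17beta-estradiol for 22 hr at 37C.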
Background: In qHTS, concentration-response curves come from the screen itself.

A short description of test [2]: qHTS assay to identify small molecule antagonists of the androgen receptor (AR) signaling pathway using the MDA cell line in the presence of 0.5 nM R1881 - cell viability counter screen (AID 1259242). Further: nearly all actives have a fitted effect of over 45% in size. Further: potency means the concentration at half of the fitted maximal effect. In outline: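 Concentration-response screen of compounds for toxicity in MDA-kb2 reporter cells: 16 hr at 37C with 0.5 nM R1881, endpoint live-cell protease fluorescence measured in the reporter wells.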

Test [3] in a line: qHTS assay to identify small molecule HDAC inhibitors (AID 1259364).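 Further: wild-type HCT-116 cells with endogenous class I/II HDAC activity; top concentration of the series differs between compounds; nearly all actives have a fitted effect of over 45% in size.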 In outline: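 Screening used wild-type human colon HCT-116 cells incubated overnight, dosed with compounds for 2 hours, and assayed with a homogeneous luminogenic HDAC I/II reagent for 30 minutes at room temperature.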
Test [4] in a line: qHTS assay to identify small molecule HDAC inhibitors - cell viability counter screen (AID 1259365). Further: series mostly up to about 92 µM; nearly all actives have a fitted effect of over 50% in size. The method, boiled down: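 HCT-116 (wild type), 1,500 cells/well, overnight 37C/5% CO2; compound in DMSO 2hr; CellTiter-Glo 30min RT; luminescence read.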
Test [5] in a line: qHTS assay to identify small molecule agonists of the sonic hedgehog signaling (Shh) pathway - cell viability counter screen (AID 1259366). Further: nearly all actives have a fitted effect of over 50% in size. In outline: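 CellTiter-Fluor fluorescence read-out, 1 hr at 37C, added after 23hr compound exposure. Cells: 3T3 Gli1-Luc, an NIH/3T3 clone with stably integrated Gli1-Luc reporter, plated 4hr before compound.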
Test [6] is described as follows: qHTS assay to identify small molecule antagonists of the sonic hedgehog signaling (Shh) pathway - cell viability counter screen (AID 1259367). Further: nearly all actives have a fitted effect of over 55% in size. Further: potency means the concentration at half of the fitted maximal effect. In outline: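 Conditioned medium drove Shh signaling in 3T3 Gli1-Luc cells exposed to compounds at 37C and 5% CO2. Viability was determined from CellTiter-Fluor fluorescence, with reagent incubated 1 hr after 23 hr of treatment.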

A short description of test [7]: qHTS assay to identify small molecule agonists of the sonic hedgehog signaling (Shh) pathway (AID 1259368; calls by dose curve;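 further: NIH/3T3-derived 3T3Gli1-Luc cells carrying a stable Gli1-driven firefly luciferase reporter; series mostly up to about 92 µM; nearly all actives have a fitted effect of over 15% in size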). In outline:
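Hedgehog pathway agonism scored by increased firefly luciferase luminescence in 3T3Gli1-Luc cells treated 24 hr at 37 C; detection used a 30 min room-temperature reagent incubation.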

A short description of test [8]: qHTS assay to identify small molecule antagonists of the sonic hedgehog signaling (Shh) pathway (AID 1259369; calls by dose curve; further: nearly all actives have a fitted effect of over 45% in size; further: potency means the concentration at half of the fitted maximal effect). The method, boiled down:
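NIH/3T3 stable Gli1-Luc clone, 2,000 cells/well, 4hr settle; cpd + conditioned medium 24hr; Luc reagent 30min RT; luminescence.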

In test [9] the target is Estrogen receptor beta (Homo sapiens) (UniProt Q92731). Kind of test: qHTS assay to identify small molecule agonists of the estrogen receptor beta (ER-beta) signaling pathway (AID 1259377; active means well fitted activation curve with a large enough effect in the signal ratio in the repeat runs, not every such curve was filed as active; the % refers to the signal ratio). The method, boiled down:
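Beta-lactamase reporter readout: fluorescence of LiveBLAzer B/G FRET substrate after 2 h at room temperature, following 16 h compound treatment of ER-beta-UAS-bla HEK293T cells at 37C in 2% charcoal-stripped FBS medium.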

For test [10] the target is unchanged. Nature of the test: qHTS assay to identify small molecule antagonists of the estrogen receptor beta (ER-beta) signaling pathway (AID 1259378; active means well fitted inhibition curve with a large enough effect in the signal ratio in the repeat runs, not every such curve was filed as active; the % refers to the signal ratio). In outline: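 ER-beta-UAS-bla HEK293T (GripTite) cells in 2% charcoal-stripped FBS medium were preincubated 6 hr at 37C, dosed with compound, then stimulated with 1 nM E2 (final) for 16 hr; beta-lactamase reporter read by B/G FRET fluorescence after 2 hr substrate loading.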

Test [11] in a line: qHTS assay to identify small molecule agonists of the androgen receptor (AR) signaling pathway in the presence of an antagonist - cell viability counter screen (AID 1259379). Further: nearly all actives have a fitted effect of over 25% in size. Further: potency means the concentration at half of the fitted maximal effect. In outline: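 MDA-kb2 viability measured by CellTiter-Fluor fluorescence in the same wells as the luciferase signal; nilutamide 3.0uM final; 15-point compound titration; 16 hr at 37C.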
Test [12] in a line: qHTS assay to identify small molecule agonists of the estrogen receptor beta (ER-beta) signaling pathway - cell viability counter screen (AID 1259380). Further: nearly all actives have a fitted effect of over 30% in size. The method, boiled down: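 Measured: luminescence from CellTiter-Glo after 30 min at room temperature, added to wells already read for the LiveBLAzer FRET reporter (2 hr substrate); ER-beta-UAS-bla HEK293T cells had 16 hr compound treatment at 37C, 5% CO2.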

Test [13] can be described thus: qHTS assay to identify small molecule antagonists of the estrogen receptor beta (ER-beta) signaling pathway - cell viability counter screen (AID 1259382). Further: series mostly up to about 92 µM; nearly all actives have a fitted effect of over 55% in size. In outline:
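Readout: luminescence, CellTiter-Glo, same wells as bla assay. System: ER-beta-UAS-bla GripTite HEK293T, 2% charcoal-stripped FBS. Exposure: compounds plus 1nM 17-beta-estradiol, 16 hr, 37C.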

Test [14] can be described thus: qHTS assay to identify small molecule agonists or antagonists of the thyroid stimulating hormone receptor (TSHR) signaling pathway - wild type cell line counter screen (AID 1259384; calls by dose curve). In outline: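 Wild-type HEK293 cells were plated 18 h at 37 C/5% CO2, pin-dosed with compound plus Ro20-1724 medium, held 30 min at room temperature, then given cAMP-d2 and anti-cAMP-cryptate; fluorescence was read after 1 h. Fifteen concentrations, triplicate.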

Test [15] in a line: qHTS assay to identify small molecule phospholipidosis (PLD) inducers (AID 1259344; active means well fitted curve in the direction sought with a large enough effect; an effect the other way counts as inactive or inconclusive). The method, boiled down:
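After 4 h attachment on collagen I, HepG2 cells were dosed with compound alongside LipidTOX Red, kept 24 h at 37 C, fixed, and imaged for lamellar phospholipid pits.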

Test [16] addresses Thyrotropin receptor (Homo sapiens) (UniProt P16473). Kind of test: qHTS assay to identify small molecule antagonists of the thyroid stimulating hormone receptor (TSHR) signaling pathway (AID 1259385; calls by dose curve; further: nearly all actives have a fitted effect of over 20% in size). In outline:
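TSHR-HEK293 cells were plated and held 18 h at 37C/5% CO2, then given compound plus Ro20-1724 and stimulated with TSH at 1.5 ng/mL final. After 30 min at room temperature, cAMP was detected with cAMP-d2/anti-cAMP-cryptate (1 h) by fluorescence.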

Test [17] addresses Estrogen receptor (Homo sapiens) (UniProt P03372). Kind of test: qHTS assay to identify small molecule antagonists of the estrogen receptor alpha (ER-alpha) signaling pathway using the BG1 cell line in the presence of 0.1 nM 17-beta-estradiol (AID 1259244). Further: nearly all actives have a fitted effect of over 50% in size. In outline:
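Compounds were tested against 0.1 nM (final) 17beta-estradiol in VM7Luc4E2 cells, which express full-length ER-alpha and an ERE-luciferase reporter; luminescence was recorded following 22 h exposure.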

Test [18] has the same target. Nature of the test: qHTS assay to identify small molecule agonists of the estrogen receptor alpha (ER-alpha) signaling pathway in the presence of an antagonist (AID 1259383; calls by dose curve; further: top concentration of the series differs between compounds; nearly all actives have a fitted effect of over 15% in size). The method, boiled down: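 Quantitative HTS confirmation: compounds titrated at 15 concentrations onto estrogen-deprived VM7Luc4E2 cells carrying a four-ERE luciferase construct, with ICI-182,780 present at 10.0nM final. Signal is luminescence after 22hr exposure.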

Chain of Thyrotropin receptor (Homo sapiens) (P16473 whole entry, looked up): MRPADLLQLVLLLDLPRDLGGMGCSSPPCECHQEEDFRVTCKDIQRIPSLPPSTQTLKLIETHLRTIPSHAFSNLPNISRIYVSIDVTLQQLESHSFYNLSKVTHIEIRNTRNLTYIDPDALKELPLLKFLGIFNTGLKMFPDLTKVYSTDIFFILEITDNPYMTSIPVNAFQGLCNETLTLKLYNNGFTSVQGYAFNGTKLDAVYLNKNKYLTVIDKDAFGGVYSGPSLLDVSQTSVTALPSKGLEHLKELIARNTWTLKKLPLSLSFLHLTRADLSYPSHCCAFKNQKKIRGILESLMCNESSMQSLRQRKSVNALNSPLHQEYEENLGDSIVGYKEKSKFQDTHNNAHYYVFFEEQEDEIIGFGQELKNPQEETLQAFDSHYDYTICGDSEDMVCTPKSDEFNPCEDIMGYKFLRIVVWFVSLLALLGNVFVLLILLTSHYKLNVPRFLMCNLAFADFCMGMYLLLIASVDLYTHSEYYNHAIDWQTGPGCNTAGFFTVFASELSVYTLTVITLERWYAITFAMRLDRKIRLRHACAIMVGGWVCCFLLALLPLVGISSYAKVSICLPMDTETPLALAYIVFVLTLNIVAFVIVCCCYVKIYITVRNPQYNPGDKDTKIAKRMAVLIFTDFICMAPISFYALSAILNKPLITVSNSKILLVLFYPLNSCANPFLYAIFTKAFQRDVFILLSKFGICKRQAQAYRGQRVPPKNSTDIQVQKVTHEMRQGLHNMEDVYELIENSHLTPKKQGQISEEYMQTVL
Chain of Estrogen receptor (Homo sapiens) (P03372 whole entry, looked up): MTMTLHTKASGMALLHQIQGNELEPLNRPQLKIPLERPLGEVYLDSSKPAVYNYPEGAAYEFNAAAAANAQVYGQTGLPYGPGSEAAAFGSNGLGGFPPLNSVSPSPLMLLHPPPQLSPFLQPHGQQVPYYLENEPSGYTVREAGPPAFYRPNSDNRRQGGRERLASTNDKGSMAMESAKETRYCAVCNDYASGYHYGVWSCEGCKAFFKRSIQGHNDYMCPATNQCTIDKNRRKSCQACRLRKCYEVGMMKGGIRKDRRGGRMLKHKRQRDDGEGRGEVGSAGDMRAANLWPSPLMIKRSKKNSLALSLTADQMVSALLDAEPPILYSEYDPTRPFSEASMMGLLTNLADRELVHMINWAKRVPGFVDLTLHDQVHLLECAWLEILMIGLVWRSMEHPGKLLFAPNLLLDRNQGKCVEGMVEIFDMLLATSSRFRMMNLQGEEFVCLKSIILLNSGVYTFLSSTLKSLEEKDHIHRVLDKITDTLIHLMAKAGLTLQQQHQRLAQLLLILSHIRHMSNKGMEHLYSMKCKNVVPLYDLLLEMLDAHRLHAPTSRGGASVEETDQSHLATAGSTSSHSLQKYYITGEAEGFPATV
Chain of Estrogen receptor beta (Homo sapiens) (Q92731 whole entry, looked up): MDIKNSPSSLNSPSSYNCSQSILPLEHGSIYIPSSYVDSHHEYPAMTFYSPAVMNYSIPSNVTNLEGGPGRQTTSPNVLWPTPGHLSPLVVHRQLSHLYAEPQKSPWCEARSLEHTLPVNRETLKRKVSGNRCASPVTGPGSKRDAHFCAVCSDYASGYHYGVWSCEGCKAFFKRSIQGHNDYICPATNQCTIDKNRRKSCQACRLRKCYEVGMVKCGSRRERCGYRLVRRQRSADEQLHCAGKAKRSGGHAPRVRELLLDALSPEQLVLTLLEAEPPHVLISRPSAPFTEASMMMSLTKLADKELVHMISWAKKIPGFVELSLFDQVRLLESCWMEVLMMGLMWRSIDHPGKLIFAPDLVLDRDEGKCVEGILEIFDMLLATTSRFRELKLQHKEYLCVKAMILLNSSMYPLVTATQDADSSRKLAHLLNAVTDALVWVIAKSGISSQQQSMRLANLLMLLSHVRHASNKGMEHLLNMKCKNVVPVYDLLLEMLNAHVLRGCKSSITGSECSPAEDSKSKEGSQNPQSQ

Regarding `N[C@@H](Cc1c[nH]c2ccccc12)C(=O)O`, the Potency result in test [1], in [2], in test [3], in [5], in test [6] and in [8] was “inactive” each time. In addition, the Potency result in test [10], in test [11], in [12], in [13] and in [14] was “inactive” throughout. Besides, the result in test [4], in [7] and in test [9] was inactive.
Take `CC(C)=CCC/C(C)=C/CO`: the Potency result in [1], in [2], in test [15], in test [3], in [5] and in test [6] was “inactive” throughout. The Potency entry in [11], in test [12], in [13] and in test [14] was “inactive” throughout. For the same compound, the result in test [4], in test [7] and in test [16] was inactive.
`O=C(O)Cc1cccc2ccccc12`: the Potency entry in test [1], in test [2], in test [15], in test [3], in test [5] and in test [6] was “inactive” in each case. In addition, the Potency result in test [11], in test [12] and in [13] was “inactive” throughout. Further, the call in test [7] and in test [16] was inactive.
`CC(C)CC(C)CC(O)CC(C)C` (centres undefined): the Potency entry in test [1], in test [2], in test [3], in [5], in test [6] and in [8] was “inactive” throughout. Moreover, the Potency entry in [11], in [12] and in [13] was “inactive” throughout. Further, the compound was classed as inactive in [4] and in [7].
Consider `CCc1cc(C(N)=S)ccn1`, for which the Potency result in test [1], in [2], in test [15], in test [3], in test [6] and in test [11] was “inactive” each time. The Potency result in test [13] and in test [14] was “inactive” each time. Also, in [7], the call was inactive.
Turning to `Cc1c(N(C)CS(=O)(=O)O)c(=O)n(-c2ccccc2)n1C`, the Potency result in test [1], in [2], in test [15], in test [3], in [6] and in test [8] was “inactive” each time. In addition, the Potency entry in test [10], in [11], in test [13] and in [14] was “inactive” throughout. Moreover, the result in test [4], in [7] and in test [9] was inactive.
Consider `CCCCNC(=O)NS(=O)(=O)c1ccc(N)cc1`, for which the Potency entry in test [1], in test [2], in [15], in [3], in test [6] and in [8] was “inactive” in each case. Further, the Potency entry in [10], in test [11], in test [13] and in [14] was “inactive” throughout. For the same compound, the compound was classed as inactive in [4], in test [7] and in test [9].
For `CO[C@H]1C=CO[C@@]2(C)Oc3c(C)c(O)c4c(O)c(c(/C=N/N5CCN(C)CC5)c(O)c4c3C2=O)NC(=O)/C(C)=C\C=C[C@H](C)[C@H](O)[C@@H](C)[C@@H](O)[C@@H](C)[C@H](OC(C)=O)[C@@H]1C`, the Potency in test [1] was 27.4 µM (active) and 19.6 µM (active) and 13.3 µM (active); in test [2] it was 30.8 µM (active); in test [6], 24.5 µM (active) and 17.4 µM (active) and 11.9 µM (active); in test [8], 27.4 µM (active) and inactive; in [11], 24.5 µM (active) and 27.6 µM (active) and 15 µM (active). In addition, the Potency entry in test [15], in [3], in [10], in test [13] and in test [14] was “inactive” throughout. Further, the call in [7], in [9] and in test [16] was inactive.
Regarding `C=C(C)C(N)=O`, the Potency entry in test [1], in test [2], in test [17], in test [3], in [6] and in test [11] was “inactive” throughout. Also, the Potency result in test [12], in test [13], in test [18] and in test [14] was “inactive” throughout. In addition, the compound was classed as inactive in [7] and in test [16].
